95 compounds from PubChem BioAssay AID651815 (National Center for Advancing Translational Sciences (NCATS), 2012) can be followed below.

The whole screen tested about 2,100 compounds, of which about 1,100 (52%) were called active. Another 29% or so got no clear call; they are omitted. Calls follow the shape of the dose curve; as a rule, active = well fitted inhibition curve with a large enough effect; inconclusive = small, poorly fitted or top-dose-only effect; inactive = no such curve, though single readings can be large or run the other way. So high a share suggests a set chosen from earlier hits. The list shows a part of the results.
Potency is read from the fitted curve at half-maximal effect.

Sequence of DNA dC->dU-editing enzyme APOBEC-3F (Homo sapiens) (Q8IUX4 whole entry, looked up): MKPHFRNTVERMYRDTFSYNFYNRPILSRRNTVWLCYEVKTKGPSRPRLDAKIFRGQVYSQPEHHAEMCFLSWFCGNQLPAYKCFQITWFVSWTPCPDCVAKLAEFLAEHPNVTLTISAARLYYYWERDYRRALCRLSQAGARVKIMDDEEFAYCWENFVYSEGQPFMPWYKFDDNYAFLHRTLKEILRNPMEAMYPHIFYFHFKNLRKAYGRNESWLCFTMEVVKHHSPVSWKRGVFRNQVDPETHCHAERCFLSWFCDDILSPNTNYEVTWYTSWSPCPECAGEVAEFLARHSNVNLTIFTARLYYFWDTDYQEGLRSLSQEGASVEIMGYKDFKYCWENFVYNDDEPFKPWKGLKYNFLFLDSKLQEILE

This test has as its target DNA dC->dU-editing enzyme APOBEC-3F (Homo sapiens) (UniProt Q8IUX4). Description: qHTS for inhibitors of Vif-A3F interactions: Cherry picks counterscreen. Also: nearly all actives have a fitted effect of over 65% in size. The note with it: HeLa A3F-eYFP/Vif cells, eYFP fluorescence, 24 h; series mostly up to 46.1 µM. In short, it runs like this:
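Rescue of Vif-driven A3F-eYFP degradation read as cellular eYFP fluorescence after 24 h compound exposure (several concentrations) in stable HeLa cells; MG132 (2 mM stock) as positive control.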
On the technique in general: In qHTS, concentration-response curves come from the screen itself.
Turning to `COc1cc(OC)cc(C(=O)Nc2ccc(N3CCN(C(=O)c4cccs4)CC3)cc2)c1`, the Potency is 7.9 µM (active).

Turning to `N=c1n(CC(=O)c2ccc([N+](=O)[O-])cc2)c2ccccc2n1Cc1ccccc1`, the Potency is 20.6 µM (active).

With `N#C/C(=C/c1ccc(N2CCCCC2)o1)c1cccc(F)c1`, the Potency is 4.11 µM (active).

On to `CCOC(=O)c1c(-c2ccc(OC)cc2)csc1/N=C/C1=C(O)CCCC1=O`, for which the Potency result is “inactive”.

As for `CN(C)c1ccc(C=C2SC(=S)N(Cc3ccco3)C2=O)cc1`, the Potency was 3.96 µM (active).

`O=C1c2cccc3c([N+](=O)[O-])c(O)cc(c23)C(=O)N1Nc1ccccc1`: the Potency was 23.1 µM (active).

In the case of `COc1ccc(C(=O)/C=C/Nc2ccc([N+](=O)[O-])cc2C)c(OC)c1`, the Potency is 18.4 µM (active).

Consider `CN1CCN(c2nc3ccccc3nc2NS(=O)(=O)c2ccc(Br)cc2)CC1`, for which the Potency is 18.4 µM (active).

In the case of `COc1ccccc1/C=N/NC(=S)Nc1cccnc1`, the Potency result was “inactive”.

As for `COc1ccc(-n2nnnc2-c2cccc(OC)c2)cc1`, the Potency was 1.25 µM (active).

`CCn1c(/C=C/c2ccc([N+](=O)[O-])o2)nc2ccccc2c1=O`: the Potency is 11.6 µM (active).

Take `COc1ccc(-n2c(O)c(/C=N/NS(=O)(=O)c3ccc(C)c([N+](=O)[O-])c3)c3ccccc3c2=O)cc1OC`: the Potency was 6.51 µM (active).

As for `Cc1cc2nc(SCCOC(=O)Nc3cccc(Cl)c3)nc(C)c2cc1C`, the Potency result is “inactive”.

On to `CN1C2CCC1/C(=C\c1ccccc1)C(=O)/C2=C\c1ccccc1`, for which the Potency was 15.8 µM (active).

As to `Cc1c(NC(=O)c2csc3c2CCCC3)c(=O)n(-c2ccccc2)n1C`, the Potency result is “inactive”.

On to `Cc1ccc(CSc2nc(-c3ccc(C(C)(C)C)cc3)nc3cc(=O)[nH]n23)cc1`, for which the Potency entry is “inactive”.

For `C/C(CCC(C)C)=N\NC(=S)NCc1ccccc1`, the Potency entry was “inactive”.

For `Cc1ccc(NC(=O)c2ccc([N+](=O)[O-])s2)cc1S(=O)(=O)N1CCOCC1`, the Potency result was “inactive”.

For the compound `Cc1ccc(C)c2nc3sc(C(=O)N4CCOCC4)c(N)c3cc12`, the Potency is 15.8 µM (active).

`COc1cccc(N2CCN(Cc3nc4scc(-c5ccccc5)c4c(=O)[nH]3)CC2)c1`: the Potency is 9.94 µM (active).

As for `O=C(Oc1ccc(Cl)c2cccnc12)c1ccco1`, the Potency entry was “inactive”.

On to `O=C1c2cccc3c(N4CCCCC4)ccc(c23)C(=O)N1c1cccc(O)c1`, for which the Potency is 3.66 µM (active).

In the case of `CN(C)c1ccc(/C=C2\NC(=S)N(Cc3ccccc3)C2=O)cc1`, the Potency was 2.23 µM (active).

As for `Cc1ccc(Cn2c(SCc3ccc(C(=O)NC4CCCC4)cc3)nc3ccncc32)cc1`, the Potency entry was “inactive”.

For `CN(C)c1ccc(/C=C/c2ccnc3ccc(N)cc23)cc1`, the Potency is 23.1 µM (active).

Regarding `N#CC1=C(N)Oc2cc(N)ccc2C1c1ccc(F)cc1F` (stereo not given), the Potency is 20.6 µM (active).

For the compound `COc1ccc2cc(C(=O)C3CCCN(Cc4ccccn4)C3)ccc2c1` (stereo not given), the Potency result was “inactive”.

For the compound `CCN1CCN(c2c(/C=C3\SC(=S)N(Cc4ccco4)C3=O)c(C)c(C#N)c(=O)n2C)CC1`, the Potency is 14.6 µM (active).

In the case of `CCN(CC)c1ccc(/C=N/NC(=S)NC)c(O)c1`, the Potency entry was “inactive”.

With `C=C(C(=O)c1ccccc1)C(C(=C)C(=O)c1ccccc1)c1ccc(OC)cc1`, the Potency is 3.96 µM (active).

For `CCC1=Nc2cc(C(=O)NCc3cccnc3)ccc2Sc2ccc(C)cc21`, the Potency was 5.59 µM (active).

In the case of `COc1ccc2c(n1)Sc1nc3ccccc3nc1N2`, the Potency is 3.26 µM (active).

`CN(C)c1ccc(/C=C/c2nc3ccccc3c(=O)n2CCO)cc1`: the Potency is 23.1 µM (active).

On to `Cc1ccc(C(=O)CSC2=C(C#N)C(c3ccco3)C3=C(CCCC3=O)N2)cc1` (stereo not given), for which the Potency was 9.94 µM (active).

With `O=C(O)CSc1cc(NS(=O)(=O)c2cccc([N+](=O)[O-])c2)c2ccccc2c1O`, the Potency result was “inactive”.

For the compound `Cc1ccc(Cn2nnc3c(=O)n(CC(=O)NCc4ccccc4)cnc32)cc1`, the Potency was 14 µM (active).

For `CC[n+]1c(/C=C/Nc2ccccc2)oc2ccc(OC)cc21`, the Potency was 16.4 µM (active).

`C[n+]1ccc(/C=C/c2c[nH]c3ccccc23)cc1`: the Potency is 6.51 µM (active).

Turning to `COc1ccc(NC(=O)C2Cc3c(-c4cccc(NC(C)=O)c4)ccnc3O2)cn1` (stereo not given), the Potency was 7.9 µM (active).

With `CCOC(=O)c1ccc(NC(=S)NC(=O)C2CCCC2)cc1`, the Potency entry was “inactive”.

Consider `CCOc1ccc(S(=O)(=O)N(CC(=O)N/N=C/c2ccc(-c3ccc([N+](=O)[O-])cc3)o2)c2ccccc2)cc1`, for which the Potency is 3.53 µM (active).

`Cc1cc(C)n(-c2nnc3n2N=C(c2c[nH]c4ccccc24)CS3)n1`: the Potency was 12.5 µM (active).

Consider `CCOc1ccccc1N1CC(c2nc3ccccc3n2Cc2c(C)cc(C)cc2C)CC1=O` (stereo not given), for which the Potency entry is “inactive”.

Take `O=C(Nc1ccc(Cl)cn1)c1cccc(S(=O)(=O)N2CCCCCC2)c1`: the Potency result is “inactive”.

`CCOC(=O)CCc1ccc(NC(=O)/C=C/c2ccc([N+](=O)[O-])o2)cc1`: the Potency was 20.6 µM (active).

For `N#CCC(=O)N/N=C/c1ccc(N2N=C(c3ccccc3)CC2c2ccccc2)cc1` (stereo not given), the Potency was 16.4 µM (active).

For the compound `CC(C)n1cc(NC(=O)c2cc(-c3ccccc3)on2)cn1`, the Potency was 3.53 µM (active).

With `COc1ccc2nc(C)cc(SCC(=O)N/N=C/c3cccc4ccccc34)c2c1`, the Potency was 6.27 µM (active).

As for `Cc1cc(OCC(=O)Nc2nnc(C3CC3)s2)ccc1Cl`, the Potency entry is “inactive”.

Consider `CC(=O)Nc1cccc(-c2ccnc3c2CC(C(=O)NCc2cccs2)O3)c1` (stereo not given), for which the Potency was 5.59 µM (active).

For the compound `COc1ccc(N/C=C/c2nc(SC)nnc2C)cc1`, the Potency was 18.4 µM (active).

On to `O=C(/C=C/c1ccc([N+](=O)[O-])o1)NNC(=O)c1ccc(F)cc1`, for which the Potency is 2.8 µM (active).

With `COc1ccc(S(=O)(=O)N2N=C(C)Oc3ccccc3C2=O)cc1`, the Potency is 3.14 µM (active).

With `Cc1[nH]c2ccccc2c1/C=C/c1ccc2ccccc2n1`, the Potency is 18.4 µM (active).

In the case of `O=C(NC1CC1)c1cccc2c1C(=O)c1ccc(N3CCC(Cc4ccccc4)CC3)cc1S2(=O)=O`, the Potency was 18.4 µM (active).

Take `Cc1c2ccccc2nc2c(F)c(NC(C)C)c(F)c(F)c12`: the Potency is 6.51 µM (active).

On to `Fc1ccc(CNc2nc3ccccc3n3nnnc23)cc1`, for which the Potency was 11.6 µM (active).

Take `CN1C(=O)/C(=C/c2ccccc2OCc2ccc(F)cc2)N(C)C1=S`: the Potency result is “inactive”.

Consider `CCCCn1c(N)c(N(CC(C)C)C(=O)Cc2ccc(S(=O)(=O)N3CCOCC3)s2)c(=O)[nH]c1=O`, for which the Potency is 16.4 µM (active).

On to `CN(C)c1ccc(/C=C/c2cc(N(C)C)nc3ccccc23)cc1`, for which the Potency was 8.2 µM (active).

Consider `C=CCN1C(=O)c2ccc(C(=O)N(CC(C)C)c3c(N)n(CCCC)c(=O)[nH]c3=O)cc2C1=O`, for which the Potency entry is “inactive”.

On to `COc1ccc(N=Cc2sc(O)c3ccccc23)cc1`, for which the Potency was 15.8 µM (active).

As to `COc1ccc(-c2cnc3c(NC=O)cc(-c4ccoc4)cn23)cc1OC`, the Potency is 11.2 µM (active).

As to `CN1/C(=C\C=C2/SC(=S)NC2=O)C(C)(C)c2ccccc21`, the Potency was 3.96 µM (active).

As to `CC(=O)n1c2ccccc2c2nc3ccccc3nc21`, the Potency is 5.8 µM (active).

As for `N=C1S/C(=C\c2ccc(-c3cccc(Cl)c3)o2)C(=O)N1c1nccs1`, the Potency was 18.4 µM (active).

Turning to `COc1cc(C(=O)N/N=C/C2CC=CCC2)cc(OC)c1OC` (stereo not given), the Potency result is “inactive”.

As for `C/C(CCc1ccc2c(c1)OCO2)=N\NC(=S)NC(C)C`, the Potency result is “inactive”.

Take `COc1ccc(C(=O)c2sc3nc(C)cc(-c4cccs4)c3c2N)cc1`: the Potency is 20.6 µM (active).

Turning to `CN(C)c1ccc(/C=C/c2nccc3ccccc23)cc1`, the Potency was 20.6 µM (active).

For the compound `Fc1cccc(F)c1/C=N/NC(=S)Nc1cccnc1`, the Potency entry is “inactive”.

Take `Cc1cc(C)n(-c2nc3c(c(=O)[nH]c(=O)n3C)n2CC(O)COc2ccc(Cl)cc2Cl)n1` (stereo not given): the Potency is 2.23 µM (active).

In the case of `CCSc1nnc(-c2sc3nnc(-c4ccccc4)c(-c4ccccc4)c3c2N)o1`, the Potency was 4.11 µM (active).

Take `O=C1c2cccc3c(N4CCCCC4)ccc(c23)C(=O)N1CCO`: the Potency is 17.7 µM (active).

Turning to `O=C1CCCN1c1ccc(S(=O)(=O)Nc2ccc3c(c2)OCCO3)cc1`, the Potency is 3.96 µM (active).

Take `N#CC1=C(N)Oc2cc(N)ccc2C1c1cccc(Br)c1` (stereo not given): the Potency is 1.98 µM (active).

In the case of `CN1/C(=C/C=C(C#N)C#N)C(C)(C)c2ccccc21`, the Potency is 2.91 µM (active).

With `COc1cc(-c2cnc3c(NC(C)=O)cc(-c4ccccc4CN(C)C)cn23)cc(OC)c1OC`, the Potency was 12.5 µM (active).

`CC(C)=CCn1c2ccc(NC(=O)NCc3ccc(F)cc3)cc2c(=O)n1C`: the Potency was 3.14 µM (active).

Take `COC(=O)Cn1c(C)c(/C=C/c2cc[n+](C)cc2)c2ccccc21`: the Potency was 9.2 µM (active).

On to `CN1C(=O)N(C)c2ccc(C=O)c3cccc1c23`, for which the Potency entry was “inactive”.

Turning to `COC(=O)CCC(=O)NC(=S)Nc1sc(C)c(C)c1C(N)=O`, the Potency is 1.25 µM (active).

As for `N#CC1=C(N)Oc2cc(N)ccc2C1C1CC=CCC1` (stereo not given), the Potency is 5.59 µM (active).

With `CCCCn1c(N)c(N(Cc2ccccc2OC)C(=O)c2ccc([N+](=O)[O-])s2)c(=O)[nH]c1=O`, the Potency result was “inactive”.

In the case of `COc1ccc(Nc2nc3cc(C)ccc3cc2C#N)c(OC)c1`, the Potency was 1.58 µM (active).

`Cc1cc(C)cc(NC(=O)Cn2c(=O)oc3cc(S(=O)(=O)N4CCC(C)CC4)ccc32)c1`: the Potency is 12.5 µM (active).

`CCCCn1c(N)c(N(CCC(C)C)C(=O)c2ccc([N+](=O)[O-])o2)c(=O)[nH]c1=O`: the Potency result is “inactive”.

As for `COc1ccc(S(=O)(=O)Nc2cccc(-c3ccc4nncn4n3)c2)cc1F`, the Potency was 1.98 µM (active).

In the case of `COc1ccc2cc(-c3nc(Cl)c4c5c(sc4n3)CC(C)CC5)c(=O)oc2c1` (stereo not given), the Potency was 20.6 µM (active).

On to `CN(NC(=O)c1ccccc1)c1nc2ccccc2nc1C(F)(F)F`, for which the Potency is 3.96 µM (active).

`COc1ccc(-c2cnc3c(c2)CCC3(C#N)C#N)cc1`: the Potency was 14 µM (active).

For the compound `Cc1cccc(CSc2cccc3cccnc23)c1`, the Potency entry is “inactive”.

Take `Cc1cc(C)c2nccc(/C=C/c3ccc(N(C)C)cc3)c2c1`: the Potency is 13 µM (active).

Take `CCC(C)Sc1cccc(-c2nc3cc(C)ccn3c2NC2CCCCC2)c1` (stereo not given): the Potency entry was “inactive”.

With `CCCC1=[N+](CC(=O)c2ccc(Br)cc2)CCn2cccc21`, the Potency result is “inactive”.
